{"source": "ChEMBL document CHEMBL1961873", "about": "“Compounds: GSK PKIS; Assays: Nanosyn kinase panel” (2012);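 note: reported value is the mean percent inhibition of the kinase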", "data": [{"biological_target": "Casein kinase I isoform gamma-3 (Homo sapiens) (UniProt Q9Y6M4)", "sequence (Q9Y6M4 whole entry, looked up, canonical isoform)": "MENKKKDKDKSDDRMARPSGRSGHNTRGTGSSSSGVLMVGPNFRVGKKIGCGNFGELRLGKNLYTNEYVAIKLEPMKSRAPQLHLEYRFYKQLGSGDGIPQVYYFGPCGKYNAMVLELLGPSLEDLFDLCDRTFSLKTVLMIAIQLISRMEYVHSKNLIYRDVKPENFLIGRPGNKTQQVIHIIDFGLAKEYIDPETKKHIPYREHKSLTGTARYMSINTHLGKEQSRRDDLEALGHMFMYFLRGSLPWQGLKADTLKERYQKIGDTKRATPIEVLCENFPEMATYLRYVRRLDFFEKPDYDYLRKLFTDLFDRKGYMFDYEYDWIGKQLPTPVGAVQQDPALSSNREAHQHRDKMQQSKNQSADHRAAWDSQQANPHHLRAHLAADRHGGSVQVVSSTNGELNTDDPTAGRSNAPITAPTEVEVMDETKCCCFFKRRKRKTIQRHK", "conditions": "at 0.1 µM", "units": {"inhibition": "%"}, "values": [{"smiles": "CCCN(CCS(C)(=O)=O)Cc1ccc(-c2ccc3ncnc(Nc4ccc(OCc5cccc(F)c5)c(Cl)c4)c3c2)o1", "inhibition": -1.08}, {"smiles": "CCn1c(-c2nonc2N)nc2c(C#CC(C)(C)O)ncc(OC3CCNCC3)c21", "inhibition": 2.65}, {"smiles": "CCn1c(-c2nonc2N)nc2c(C#CC(C)(C)O)nc(OC[C@H](N)c3ccccc3)cc21", "inhibition": 1.72}, {"smiles": "CC(=O)Nc1cccc(C#Cc2cncnc2Nc2ccc(OCc3cccc(F)c3)c(Cl)c2)c1", "inhibition": 2.41}, {"smiles": "Cc1ccc(O)cc1Nc1ccnc2cc(-c3ccccn3)ccc12", "inhibition": 4.03}, {"smiles": "CCn1c(-c2nonc2N)nc2cnc(Oc3cccc(NC(=O)c4ccc(N(C)C)cc4)c3)cc21", "inhibition": 0.95}, {"smiles": "NC(=O)c1sc(-n2cnc3ccc(C(F)(F)F)cc32)cc1OCc1ccccc1Br", "inhibition": 1.35}, {"smiles": "CCc1nn2ncccc2c1-c1ccnc(NC2CC2)n1", "inhibition": 1.24}, {"smiles": "N#Cc1c(NC(=O)CN2CCOCC2)sc2c1CCCC2", "inhibition": 4.84}, {"smiles": "CN(C)CCOc1ccc(-c2nc(-c3ccncc3)c(-c3ccc4c(c3)CC/C4=N\\O)[nH]2)cc1", "inhibition": 3.08}, {"smiles": "CCOc1ccc2c(-c3ccnc(Nc4cccc(C(F)(F)F)c4)n3)cnn2n1", "inhibition": 1.18}, {"smiles": "COc1cccc(-c2c[nH]c3c(N/N=C/c4ccncc4)ncnc23)c1", "inhibition": 1.09}, {"smiles": "c1cc(-c2cnn3nc(N4CCOCC4)ccc23)nc(NC2CC2)n1", "inhibition": 2.89}, {"smiles": "CNC(=O)c1cncc(/C=C/c2ccccc2Cl)c1", "inhibition": 0.25}, {"smiles": "c1ccc(-c2nc3n(c2-c2ccc4c(c2)OCO4)CCC3)nc1", "inhibition": 0.57}, {"smiles": "Fc1cccc(COc2ccc(Nc3ncnc4sc(-c5ccco5)cc34)cc2Cl)c1", "inhibition": 3.95}]}]}
